Rows were chosen to be rich in hits. Some 3.8% of all compounds tested hit in one or more screens of this group.
tim10-1 inh: growth inhibitors of tim10-1 mutant yeast, primary screen, luminescence, uHTS. S. cerevisiae tim10-1 ts strain growth, BacTiter-Glo, 24 h. inhibition, % at 20 µM. 330,000 compounds, 2.2% hits. AID 463190, 2010;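 active = inhibition of at least 40%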;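 also: mutant grown at 25 °C; 0% = DMSO wells with yeast and 100% = wells holding no yeast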
TIM10 inh: growth inhibitors of isogenic TIM10 control yeast, primary screen, counter-screen for tim10-1 yeast inhibitor project, luminescence, uHTS; S. cerevisiae TIM10 strain growth, BacTiter-Glo luminescence, 24 h; 330,000 compounds, 1.4% hits; AID 463195, 2010; inhibition, % at 10 µM;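 active = inhibition of 40% or more at the single tested concentration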;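 also: wild-type TIM10 isogenic control strain grown at permissive 25 °C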
Beta2AR agonist: beta2AR agonists driving receptor internalization, primary screen, cell-based, FAP fluorogen, flow cytometry | 340,000 compounds, 0.43% hits | AID 504454, 2011 | Am2.2-beta2AR cells | Beta-2 adrenergic receptor (Homo sapiens), P07550 | response, % (concentration not given with the values);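 active = response above a set limit, near 3 SD of response in nonfluorescent compounds, cut at about 42% in these data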
Target sequence (P07550 whole entry, looked up): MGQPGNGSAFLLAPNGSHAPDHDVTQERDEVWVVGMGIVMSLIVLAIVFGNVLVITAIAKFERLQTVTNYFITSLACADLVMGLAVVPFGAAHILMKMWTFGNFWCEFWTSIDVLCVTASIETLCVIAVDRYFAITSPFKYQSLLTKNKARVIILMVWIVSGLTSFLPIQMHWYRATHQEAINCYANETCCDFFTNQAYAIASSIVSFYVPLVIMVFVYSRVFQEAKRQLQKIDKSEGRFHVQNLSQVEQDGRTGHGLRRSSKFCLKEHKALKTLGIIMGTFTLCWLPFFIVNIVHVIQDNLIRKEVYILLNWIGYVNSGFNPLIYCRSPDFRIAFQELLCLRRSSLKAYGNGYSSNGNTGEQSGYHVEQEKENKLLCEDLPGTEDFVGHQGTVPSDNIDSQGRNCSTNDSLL
tim23-1 inh: growth inhibitors of tim23-1 mutant yeast, primary screen, luminescence, uHTS. S. cerevisiae tim23-1 growth, BacTiter-Glo luminescence, 24 h. inhibition, % at 20 µM. 330,000 compounds, 1.3% hits. AID 463212, 2010;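 active = growth inhibition of the mutant yeast at or above 50%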;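 also: temperature-sensitive mutant grown at 25 °C; plate controls were DMSO-treated mutant yeast for no effect and medium wells lacking yeast for full effect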
PfHsp90 set2: growth inhibition of PfHsp90-expressing yeast, primary screen, antimalarial PfHsp90 inhibitor project, S. cerevisiae, BacTiter-Glo luminescence, single point, set 2 | BacTiter-Glo ATP, 48 h; yeast lacking PDR1 and PDR3 efflux regulators | inhibition, % at 9.4 µM | 310,000 compounds, 0.32% hits | AID 504621, 2011;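 active = every replicate shows inhibition above about 80%, whatever the replicate mean, limit read from the data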;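 also: 0% = DMSO neutral controls and 100% = 20 µM radicicol positive controls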
tim10 confirm: growth inhibitors of wild-type TIM10 yeast, confirmation, counter-screen for tim10-1 synthetic lethality project, single concentration, luminescence, S. cerevisiae; 4,600 compounds, 63% hits; shares compounds with TIM10 inh; inhibition, % at 10 µM; S. cerevisiae tim10 strain growth, BacTiter-Glo luminescence, 24 h; AID 463215, 2010;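 active = inhibition of yeast growth at or above a set limit in either of two replicates at 10 µM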;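 also: this counterscreen used the strain with wild-type TIM10; 0% = yeast with DMSO and 100% = medium wells lacking yeast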
Active calls of the source: *; x = not tested or not shown.

SMILES	tim10-1 inh	TIM10 inh	Beta2AR agonist	tim23-1 inh	PfHsp90 set2	tim10 confirm
CC(C)N(Cc1ccccc1)C(=O)C1CCCN(c2ncnc3c2nc2n3CCCCC2)C1 (centres undefined)	31	10	-1	25	19	x
COc1ccc(NC(=S)N/N=C2\CC(C)(C)Oc3ccc(O)cc32)cc1	35	41*	3	16	-27	-11
Cc1ccc(C(=O)OCC(=O)c2ccc(Br)cc2)cc1S(=O)(=O)N1CCOCC1	x	x	19	x	18	x
Cc1ccc(S(=O)(=O)N(CC(=O)NC2CCCCCC2)c2ccccc2F)cc1	16	40*	-6	8	-6	11
Cc1cn(CC(=O)NCC2CCCO2)c(=O)[nH]c1=O (centres undefined)	x	x	3	x	6	x
O=S1(=O)CCC(NS(=O)(=O)/C=C/c2ccccc2)C1 (centres undefined)	11	2	8	-4	19	x
Cc1nc(C)c(-c2ccc(SCc3ccccc3F)nn2)s1	11	6	-8	21	-24	x
O=C(NC(=S)Nc1ccc2c(c1)OCCO2)c1cccc2ccccc12	39	44*	-8	40	4	48*
Cc1cc(C)c(S(=O)(=O)NCc2cccnc2)c(C)c1	21	3	3	13	-22	x
O=S(=O)(c1ccc2c(c1)OCCO2)N1CCC(n2cnc3cc(F)ccc32)CC1	23	12	7	24	-3	x
CCOC(=O)Nc1cccc(NC(=O)c2cc(OC)cc(OC)c2)c1	22	41*	1	49	18	11
COc1cc(C(=O)OCC(=O)N2CCNC2=O)cc(Cl)c1OC	3	-7	-2	11	x	x
Fc1ccccc1/C=N/n1cc(-c2ccccc2)[nH]c1=S	38	45*	-3	22	-19	47*
CCCOc1cccc(C(=O)NC(=S)Nc2cccc(C(F)(F)F)c2)c1	17	41*	-14	23	-8	17
Cc1cccc(CC(=O)N2CCN(C(=O)c3ccco3)CC2)c1	12	1	-7	-1	16	x
CCOc1cc(/C=N/NC(=O)COc2ccccc2C)ccc1OC(=O)c1cccs1	23	41*	11	32	-20	26
O=C(COC(=O)c1ccccc1Nc1ccc(SC(F)F)cc1)NC1CC1	31	51*	-15	27	5	37*
CN(C)C(CNC(=O)CNC(=O)Cc1cccc2ccccc12)c1ccccc1 (centres undefined)	2	-9	2	3	39	x
COc1ccc(C(=O)NNC(=S)NC(=O)/C=C/c2cccs2)cc1	11	-14	-4	-13	-38	x
COC(=O)[C@@H](NC(=O)NCCC1=CCCCC1)C(C)C	10	49*	-7	6	1	-16
S=C(Nc1ccccc1Oc1ccccc1)NC1CCCC1	24	41*	-1	37	13	20
CC(C)C(=O)Nc1cccc(COc2cccc(CN(Cc3ccccc3)C(=O)OC(C)(C)C)c2)c1	x	x	3	x	18	x
c1ccc(C2Nc3ccccc3C3OCCCC23)cc1 (centres undefined)	-16	1	-4	21	21	x
Cc1cccc(-c2nc(=S)c3c(o2)CCCC3)c1	24	44*	-17	35	x	33*
O=C(COc1cccc(NC(=O)c2ccccc2)c1)c1ccc(F)cc1	-5	42*	-5	8	-29	34*
CCCn1cnc2cc(NC(=O)c3ccco3)ccc21	0	0	-10	46	6	x
CC(C)(C)CC(C)(C)NC(=O)Nc1cccc([N+](=O)[O-])c1	39	46*	-1	50	-2	45*
Cc1cc(NC(=O)C(C)SCC(=O)OCc2ccc(Cl)cc2Cl)no1 (centres undefined)	13	14	-3	37	-12	x
CN(C)C(=O)CNC(=O)CN1C(=O)NC2(CCCc3sccc32)C1=O (centres undefined)	-25	3	-2	-3	32	x

Screening data deposited in PubChem BioAssay by several laboratories.
